These entries were drawn from the full list.
aSyn 5UTR act = Activators via SNCA 5'UTR binding, MLPCN; alpha-synuclein 5'UTR reporter, activators screen; activity score, % (tested at 7.5 µM), hits read low; 300,000 tested, 7.1% active; AID 1814; in the data active = activity score below about -60%
* hit, by the source's call.

SMILES | aSyn 5UTR act
O=C(NC(=S)Nc1cccnc1Cl)c1ccco1 | -62*
CCc1ccc(C(=O)COC(=O)c2cccs2)cc1 | -139*
O=C(O)CCCN1C(=O)/C(=C/c2ccc(-c3nc4ccccc4s3)o2)SC1=S | -76*
C/C(CC(=O)Nc1ccccn1)=N\NC(=O)c1ccc2ccccc2c1 | -64*
O=[N+]([O-])c1ncccc1OCc1ccc(Cl)c(Cl)c1 | -121*
Cc1ccsc1/C=N/Nc1ccc(C(=O)O)cc1 | 64
Cc1cc2nc(C3CCN(Cc4nnnn4Cc4ccccc4)CC3)[nH]c2cc1C | 74
O=C(/C=C/c1ccc(Br)o1)Nc1nccs1 | -149*
Cc1cccn2c(=O)c3cc(C(=O)NCc4ccco4)c(=N)n(C4CCCCC4)c3nc12 | -69*
Nc1nc(-c2cc(O)ccc2[N+](=O)[O-])cc(-c2ccccc2)c1[N+](=O)[O-] | -120*
CCc1ccccc1NC(=O)c1cc(-c2cccs2)on1 | -125*
CSc1ccccc1OCc1cc(C(=O)N(C)Cc2nonc2C)no1 | -119*
Cc1ccc(C)c(NC(=S)N=Nc2c(O)n(C)c3ccc(S(=O)(=O)N4CCOCC4)cc23)c1 | 78
C#CCOCCOCCOCCNc1nc(N2CCN(C(=O)CCCCCCCCCCNC(=O)[C@H](CO)n3cc(CCCSC)nn3)CC2)nc(N2CCN(C(=O)CCCCCCCCCCNC(=O)[C@H](CCCCN)n3cc(C[C@@H](C)CC)nn3)CC2)n1 | 110
COc1ccc(C)cc1NC(=O)c1nnn(Cc2cccc(C(F)(F)F)c2)c1N | 55
COc1ccccc1-c1nc(COc2ccc(Cl)cc2Cl)no1 | -204*
Cc1ccc(C)c(OCc2cc(C(=O)N3CCN(C(=O)c4ccco4)CC3)no2)c1 | -113*
O=C1c2ccccc2NC(c2ccccn2)N1c1ccc(Cl)cc1 (stereo not given) | -138*
Cn1c(=O)c2c(nc(NCC3CCCC(CN)C3)n2Cc2ccc(Cl)cc2Cl)n(C)c1=O (stereo not given) | -84*
O=C(Nc1ccccc1)N1CCc2ccccc2C1 | -126*
Oc1ccc(O)c(-c2cnns2)c1 | -71*
Cc1[nH]n(C(N)=S)c(=O)c1N=Nc1cccc([N+](=O)[O-])c1C | -164*
COc1cccc(NC(=O)c2nnn(CCc3ccccc3)c2N)c1 | -127*
CCOC(=O)/C(C#N)=C1/C=CN(c2ccccc2)C=N1 | -79*
COc1cc(C)c(C(C)C)cc1S(=O)(=O)n1cnc(C)c1 | 64
SMILES | aSyn 5UTR act
O=C(NC(=S)NCc1nc2ccccc2[nH]1)c1ccccc1F | -143*
Cc1ccc(C2NC(=O)c3c(sc(C)c3C)N2)c(O)c1 (stereo not given) | -234*
CC1(CC(=O)N/N=C/c2ccc(OCc3ccc(Cl)cc3Cl)cc2)OCCCO1 | -106*
CSc1nc(/C=C2\C=Nc3ccccc32)c(O)n1C | -152*
Clc1ccc2nc(-c3ccc(Cl)nc3)[nH]c2c1 | -293*
COc1ccc2cc(/C=N/NC(=O)c3ccc(CN(c4cccc(Cl)c4Cl)S(C)(=O)=O)cc3)c(Cl)nc2c1 | 67
Clc1ccc(Cn2nc(-c3ccccc3)nc2-c2ccccc2)cc1 | -114*
Cc1c(-c2ccc(Cl)cc2)[n+](=O)c(-c2ccccc2)cn1[O-] | -118*
CCOC(=O)C1(CCOC)CCN(Cc2nc(C(C)C)cs2)CC1 | -67*
CCC1CCC(C(=O)NC(C(=O)Nc2ccc3c(c2)OCCO3)C(C)C)CC1 (stereo not given) | -84*
O=[N+]([O-])c1ccc(/C=N/Nc2ccccn2)cc1 | -188*
C/C(=N\Nc1nc(C)cc(-c2ccccc2)n1)c1ccccc1 | -102*
COC1=C(Nc2ccc(OC)cc2)C(=O)c2ccccc2C1=O | -161*
O=C(c1cc2cc3ccc(Cl)cc3nc2o1)N1CCCCCC1 | -95*
COc1cc(/C=N/NC(=O)CNc2n[nH]c(=O)[nH]c2=O)ccc1OCc1ccccc1 | -75*
COc1ccc(CCc2nnc(CCC(=O)NCc3cc(C(C)C)no3)o2)cc1 | -99*
C(=N\Nc1nc2ccccc2[nH]1)/c1cccc2nccnc12 | 67
COc1cc(/C=N/NC(=O)c2ccccn2)ccc1OC(=O)c1ccc(Br)cc1 | -84*
OC[C@H]1O[C@@H](n2cnc3c(Nc4ccccc4)ncnc32)[C@H](O)[C@@H]1O | -79*
c1ccc(COc2ccc(OCCCN3CCCC3)cc2)cc1 | 55
CCN=C1S/C(=C\c2cn(CC(=O)NCc3ccco3)c3ccccc23)C(=O)N1CC | 65
COc1cc(/C=N/NC(=O)COc2ccc(C)cc2)ccc1OC(=O)c1cccs1 | -65*
Cc1nc2ccc(NC(=O)Cc3cccc(F)c3)cc2s1 | -80*
Cn1c(O)c(N=Nc2ccccc2[N+](=O)[O-])c2ccccc21 | -65*
C(=C\c1ccccc1)/CSc1ccccn1 | -187*
SMILES | aSyn 5UTR act
Clc1ccc(-c2csc(-c3cccnc3)n2)s1 | -70*
CN(C)c1ccc(/C=C/c2cc[n+]([O-])cc2)cc1 | -114*
Cc1nnc2n(c1=O)N=C(c1ccc(Cl)cc1)CS2 | -93*
COc1ccc2nc(N3CCCC3)c(C#N)cc2c1 | -105*
COc1ccc(O)c(C(=O)CC(=O)c2ccccc2C)c1 | -100*
CCS(=O)(=O)c1ccc2oc(Nc3ccccc3Cl)nc2c1 | -154*
Cc1cccc(CS(=O)(=O)c2ncc(Cl)c(C(=O)NCc3ccccc3)n2)c1 | 64
CCOc1cccc(C(=O)Nc2ccc(N3CCCC3)cc2)c1 | -66*
COc1ccc(NC(=O)c2oc3ccccc3c2NC(=O)c2ccc3c(c2)OCO3)cc1 | -68*
COC(=O)/C(C#N)=C1/C=Cc2ccccc2N1 | -99*
O=C(Nc1ccc(SC(F)F)cc1)C12CCC(CC1)C2 | -80*
CSc1ccc(NC(=O)NCc2ccccc2)cc1 | -152*
Cn1c(SCC(=O)c2ccccc2)nnc1-c1cccc(N)c1 | -62*
O=C(O)c1ccc(N/N=C/c2cc3ccccc3nc2Cl)cc1 | -143*
COc1ccc(-c2csc(NC(=O)c3ccc(S(C)(=O)=O)cc3)n2)cc1 | -68*
O=C(OCC(=O)N1CCOCC1)c1ccccc1Cc1ccccc1 | -183*
c1ccc(Nc2cccc(Nc3ccccc3)c2)cc1 | -86*
Clc1cccc(N/N=C(\Cc2nc3ccccc3[nH]2)c2ccccc2)c1 | -102*
CCOC(=O)CNC(=O)c1ccc(SCC)cc1 | -91*
COc1ccc(NC(=O)c2cc(C)nn2-c2ccccc2)cc1 | -73*
CC(/C=N/NC(=O)c1cccs1)=C\c1ccccc1 | -99*
Cc1ccccc1OCc1nc2ccccc2[nH]1 | -138*
CC(=O)Cn1cnc2sc(-c3ccccc3)cc2c1=O | -175*
CN(C)c1cccc(C(=O)NCC(c2ccco2)N(C)C)c1 (stereo not given) | -75*
Cc1cccc(C(=O)Nc2nnc(-c3ccc(C(C)(C)C)cc3)s2)c1 | -102*
SMILES | aSyn 5UTR act
CC(C)(C)C1CCc2nc(NC(=O)Cc3cn4ccsc4n3)sc2C1 (stereo not given) | -66*
CCc1nc2oc3ccc(C)cc3c(=O)c2cc1C(=O)OC | -201*
O=C(Nc1ccccc1)c1cc2ccccc2o1 | -112*
O=c1cc(-c2ccc(F)cc2)oc2ccccc12 | -97*
COc1ccc(CCN(C)C(=O)CCc2nnc(-c3ccccc3)o2)cc1OC | -86*
COc1ccc(CNC(=O)CSc2ccsc2[N+](=O)[O-])cc1 | -117*
Cc1cccc(-n2ncc3c(NNC(=O)c4ccco4)ncnc32)c1 | -133*
Cc1[nH]c2ccccc2c1C(=O)CN1C(=O)NC2(CC(C)CC(C)(C)C2)C1=O (stereo not given) | 57
O=C(NCCC1CCCCN1S(=O)(=O)c1ccc(Cl)cc1)C(=O)NCc1ccncc1 (stereo not given) | 62
CCOC(=O)c1ccc(-c2ccc(/C=N/NC(=O)CN(c3ccccc3Br)S(C)(=O)=O)o2)cc1 | -140*

Compound activity deposited in PubChem by Broad Institute.
